Reference: PubChem BioAssay AID1159580 (chemical genetic matrix, 2015)
About 2,000 (36%) of roughly 5,500 compounds were called active. Roughly 18% stayed inconclusive and do not appear here. Cut-off read from the data, not from the text of the source: active = normalized growth mostly below about 0.91 (no sharp cut-off); inconclusive = no clear call, values can overlap the other calls; inactive = mostly above about 0.92. Some of the results follow.

Assay: chemical genetic growth profiling, strain panel (AID 1159580);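 note: tested at 20 µM; growth read once vehicle control cultures reached saturation at 30 °C; 1 = growth at the plate median or of vehicle wells; lower values mean less growth of the strain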
Conditions: growth OD

Measured: normalized growth

COc1cc2c(cc1OC)C(=O)c1ccc(OC)c(OC)c1OCC(=O)C2
inactive: S. cerevisiae deletion strains, locus YAL013W, strain DEP1, active compounds read low 1.01 | S. cerevisiae deletion strains, locus YBR021W, strain FUR4, active compounds read low 1.08 | S. cerevisiae deletion strains, locus YBR229C, strain ROT2, active compounds read low 1.01 | S. cerevisiae deletion strains, locus YCL029C, strain bik1, active compounds read low 1.01 | S. cerevisiae deletion strains, locus YDL035C, strain GPR1, active compounds read low 1.05 | S. cerevisiae deletion strains, locus YDL074C, strain BRE1, active compounds read low 1.05 | S. cerevisiae deletion strains, locus YDL101C, strain DUN1, active compounds read low 0.993 | S. cerevisiae deletion strains, locus YDL185W, strain tfp1, active compounds read low 0.982 | S. cerevisiae deletion strains, locus YDL192W, strain arf1, active compounds read low 1.04 | S. cerevisiae deletion strains, locus YDR101C, strain arx1, active compounds read low 1.06 | S. cerevisiae deletion strains, locus YDR162C, strain NBP2, active compounds read low 1.04 | S. cerevisiae deletion strains, locus YDR318W, strain mcm21, active compounds read low 1.01 | S. cerevisiae deletion strains, locus YDR388W, active compounds read low 1.01 | S. cerevisiae deletion strains, locus YDR502C, strain sam2, active compounds read low 0.991 | S. cerevisiae deletion strains, locus YEL061C, strain CIN8, active compounds read low 1.01 | S. cerevisiae deletion strains, locus YER110C, active compounds read low 1.01 | S. cerevisiae deletion strains, locus YER155C, strain BEM2, active compounds read low 0.992 | S. cerevisiae deletion strains, locus YER167W, strain BCK2, active compounds read low 0.995 | S. cerevisiae deletion strains, locus YGL078C, strain dbp3, active compounds read low 0.963 | S. cerevisiae deletion strains, locus YGL086W, strain mad1, active compounds read low 1.02 | S. cerevisiae deletion strains, locus YGL248W, strain PDE1, active compounds read low 0.994 | S. cerevisiae deletion strains, locus YGR078C, strain PAC10, active compounds read low 1.02 | S. cerevisiae deletion strains, locus YGR135W, strain pre9, active compounds read low 0.968 | S. cerevisiae deletion strains, locus YGR252W, strain gcn5, active compounds read low 1.05 | S. cerevisiae deletion strains, locus YHR030C, strain SLT2, active compounds read low 1 | S. cerevisiae deletion strains, locus YHR079C, strain IRE1 (second series), active compounds read low 1 | S. cerevisiae deletion strains, locus YHR094C, strain hxt1, active compounds read low 0.991 | S. cerevisiae deletion strains, locus YHR129C, strain ARP1, active compounds read low 1 | S. cerevisiae deletion strains, locus YHR200W, strain rpn10, active compounds read low 1.02 | S. cerevisiae deletion strains, locus YIL066C, strain RNR3, active compounds read low 1.01 | S. cerevisiae deletion strains, locus YIL073C, strain SPO22, active compounds read low 0.954 | S. cerevisiae deletion strains, locus YIL125W, strain kgd1, active compounds read low 1.01 | S. cerevisiae deletion strains, locus YIR030C, strain dcg1, active compounds read low 1 | S. cerevisiae deletion strains, locus YJL095W, strain BCK1, active compounds read low 1.01 | S. cerevisiae deletion strains, locus YJL134W, strain LCB3, active compounds read low 1.01 | S. cerevisiae deletion strains, locus YJL168C, strain set2, active compounds read low 1 | S. cerevisiae deletion strains, locus YJL187C, strain SWE1 (second series), active compounds read low 1.01 | S. cerevisiae deletion strains, locus YJR043C, strain POL32, active compounds read low 1.09 | S. cerevisiae deletion strains, locus YJR075W, strain HOC1, active compounds read low 0.997 | S. cerevisiae deletion strains, locus YKL009W, strain mrt4, active compounds read low 1.01 | S. cerevisiae deletion strains, locus YKL068W, active compounds read low 0.988 | S. cerevisiae deletion strains, locus YKL085W, strain MDH1 (second series), active compounds read low 0.962 | S. cerevisiae deletion strains, locus YKL085W, strain MDH1, active compounds read low 0.962 | S. cerevisiae deletion strains, locus YKR001C, strain vps1, active compounds read low 1 | S. cerevisiae deletion strains, locus YLR039C, strain RIC1, active compounds read low 1.03 | S. cerevisiae deletion strains, locus YLR058C, strain SHM2, active compounds read low 1.01 | S. cerevisiae deletion strains, locus YLR102C, strain apc9, active compounds read low 1.01 | S. cerevisiae deletion strains, locus YLR262C, strain YPT6, active compounds read low 1 | S. cerevisiae deletion strains, locus YLR268W, strain sec22, active compounds read low 1 | S. cerevisiae deletion strains, locus YLR330W, strain CHS5, active compounds read low 1 | S. cerevisiae deletion strains, locus YLR342W, strain FKS1 (second series), active compounds read low 1.13 | S. cerevisiae deletion strains, locus YLR371W, strain rom2, active compounds read low 0.984 | S. cerevisiae deletion strains, locus YLR418C, strain cdc73, active compounds read low 1.01 | S. cerevisiae deletion strains, locus YML016C, strain PPZ1, active compounds read low 1.01 | S. cerevisiae deletion strains, locus YML032C, strain rad52, active compounds read low 1.03 | S. cerevisiae deletion strains, locus YML124C, strain tub3, active compounds read low 0.983 | S. cerevisiae deletion strains, locus YMR078C, strain ctf18, active compounds read low 1 | S. cerevisiae deletion strains, locus YMR223W, strain ubp8, active compounds read low 1.01 | S. cerevisiae deletion strains, locus YMR263W, strain SAP30, active compounds read low 0.993 | S. cerevisiae deletion strains, locus YMR307W, strain GAS1, active compounds read low 1.2 | S. cerevisiae deletion strains, locus YNL067W, strain RPL9B, active compounds read low 0.976 | S. cerevisiae deletion strains, locus YNL233W, strain BNI4, active compounds read low 1.01 | S. cerevisiae deletion strains, locus YNL250W, strain rad50, active compounds read low 0.936 | S. cerevisiae deletion strains, locus YNL271C, strain bni1, active compounds read low 0.976 | S. cerevisiae deletion strains, locus YNL298W, strain CLA4, active compounds read low 1 | S. cerevisiae deletion strains, locus YNL307C, strain MCK1, active compounds read low 0.988 | S. cerevisiae deletion strains, locus YNR052C, strain pop2, active compounds read low 0.996 | S. cerevisiae deletion strains, locus YOL006C, strain TOP1, active compounds read low 1.27 | S. cerevisiae deletion strains, locus YOL012C, strain htz1 0.675 | S. cerevisiae deletion strains, locus YOL147C, strain pex11, active compounds read low 1.01 | S. cerevisiae deletion strains, locus YOR061W, strain CKA2, active compounds read low 1.02 | S. cerevisiae deletion strains, locus YOR069W, strain VPS5, active compounds read low 1 | S. cerevisiae deletion strains, locus YOR136W, strain idh2, active compounds read low 1 | S. cerevisiae deletion strains, locus YOR144C, strain elg1, active compounds read low 1 | S. cerevisiae deletion strains, locus YOR184W, strain ser1, active compounds read low 1.07 | S. cerevisiae deletion strains, locus YOR316C, strain cot1, active compounds read low 0.99 | S. cerevisiae deletion strains, locus YPL055C, strain LGE1, active compounds read low 1.09 | S. cerevisiae deletion strains, locus YPR119W, strain clb2, active compounds read low 0.977 | S. cerevisiae deletion strains, locus YPR141C, strain kar3, active compounds read low 0.972 | S. cerevisiae deletion strains, locus YPR163C, strain tif3, active compounds read low 0.999 | S. cerevisiae deletion strains, locus YPR167C, strain met16, active compounds read low 0.99 | S. cerevisiae deletion strains, strain wtn01, active compounds read low 1.04 | S. cerevisiae strains, strain wild type, active compounds read low 1.04
